Experimental data as given in PubChem BioAssay (NCI).
“And” between values parts separate entries of the source, which are not always exact repeats. Equal entries are not always repeated. Compounds without any hit were thinned out: in the full panel of roughly 83,000, 20% have a hit.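 Step 1: grow cells in 96-well plates. Step 2: add test compound at a single concentration. Step 3: incubate 48 h. Step 4: record percent growth.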 The source made the active and inactive calls. Rule for the calls: active = growth percent below 10; inactive = the rest.

How the values were obtained:
Assay in all cases: NCI-60 one-dose screen, 48 h (100 = growth as untreated, 0 = no growth, -100 = all killed)
Settings in all cases: 10 µM unless noted
SK-MEL-2 melanoma = tested on: SK-MEL-2 melanoma
EKVX NSCLC = tested on: EKVX NSCLC
SN12C renal = tested on: SN12C renal
UO-31 renal = tested on: UO-31 renal
TK-10 renal = tested on: TK-10 renal
ACHN renal = tested on: ACHN renal
CAKI-1 renal = tested on: CAKI-1 renal
A498 renal = tested on: A498 renal
HL-60(TB) leukemia = tested on: HL-60(TB) leukemia
CCRF-CEM leukemia = tested on: CCRF-CEM leukemia

Structure (SMILES)	growth (SK-MEL-2 melanoma)	growth (EKVX NSCLC)	growth (SN12C renal)	growth (UO-31 renal)	growth (TK-10 renal)	growth (ACHN renal)	growth (CAKI-1 renal)	growth (A498 renal)	growth (HL-60(TB) leukemia)	growth (CCRF-CEM leukemia)
c1ccc(CCN2CCCCC2)nc1	111% (inactive)	102% (inactive)	93.5% (inactive)	96.4% (inactive)	103% (inactive)	91.6% (inactive)	89.4% (inactive)	107% (inactive)	78.4% (inactive)	83.6% (inactive)
CCCCCCCCCCCCCCCCCC1OCC(COC(=O)O[C@@H](C(=O)O[C@H]2C[C@@]3(O)[C@@H](OC(=O)c4ccccc4)[C@@H]4[C@]5(OC(C)=O)CO[C@@H]5C[C@H](O)[C@@]4(C)C(=O)[C@H](OC(C)=O)C(=C2C)C3(C)C)[C@@H](NC(=O)c2ccccc2)c2ccccc2)O1 (stereo partly drawn)	59.5% (inactive)	77.5% (inactive)	44.8% (inactive)	107% (inactive)	102% (inactive)	96.6% (inactive)	82.8% (inactive)	46% (inactive)	4.84% (active)	18.5% (inactive)
COc1cc2c(c(OC)c1OC)-c1ccc(O)cc1[C@@H](NC(C)=O)CC2	41.3% (inactive)	44% (inactive) and 22.6% (inactive)	29.1% (inactive) and 26.9% (inactive)	25.5% (inactive) and 33.2% (inactive)	11.1% (inactive) and 38.5% (inactive)	24.8% (inactive) and 25.8% (inactive)	-5.9% (active) and 16.1% (inactive)	-12.9% (active)	-13.2% (active) and -32.3% (active)	–
O=c1[nH]c(=O)n(Cl)c(=O)n1Cl	114% (inactive) and 96.7% (inactive)	107% (inactive) and 101% (inactive)	94.2% (inactive) and 108% (inactive)	84.3% (inactive) and 86.7% (inactive)	115% (inactive) and 117% (inactive)	109% (inactive) and 107% (inactive)	101% (inactive) and 108% (inactive)	106% (inactive) and 127% (inactive)	110% (inactive) and 115% (inactive)	–
C[Se]/C=C1/C(=O)N(c2c(Cl)cccc2Cl)c2ccccc21	51.1% (inactive)	24% (inactive)	-35.7% (active)	-96.5% (active)	11.6% (inactive)	30.1% (inactive)	2.44% (active)	11.5% (inactive)	-39.7% (active)	–
COC(=O)[C@@H](C)C[C@H](Cc1ccccc1)NC(=O)c1cccc([C@@H](C[C@H](C(C)C)N(C)C(=O)[C@@H](NC(=O)[C@H]2CCCCN2C)C2CC2)OC(C)=O)n1	44.2% (inactive)	54.6% (inactive)	28.7% (inactive)	40.6% (inactive)	23.9% (inactive)	24.7% (inactive)	25.7% (inactive)	-4.08% (active)	-38.2% (active)	16% (inactive)
CCOP(=O)(NC)OCC	124% (inactive)	146% (inactive)	106% (inactive)	92.2% (inactive)	129% (inactive)	108% (inactive)	111% (inactive)	74.3% (inactive)	73.9% (inactive)	93.4% (inactive)
C[C@]12CC[C@H](O)C[C@@H]1CC[C@@H]1[C@@H]2CC[C@]2(C)OC(=O)CC[C@@H]12	108% (inactive)	89% (inactive)	96.8% (inactive)	83.1% (inactive)	97.5% (inactive)	107% (inactive)	92.8% (inactive)	109% (inactive)	94.4% (inactive)	114% (inactive)
C/C(=C\c1ccn(-c2ccc(N)c(C(F)(F)F)c2)n1)[C@@H]1C[C@@H]2O[C@]2(C)CCC[C@H](C)[C@H](O)[C@@H](C)C(=O)C(C)(C)[C@@H](O)CC(=O)O1	45.1% (inactive)	39.7% (inactive)	41.3% (inactive)	32.7% (inactive)	52.6% (inactive)	46.3% (inactive)	52.1% (inactive)	22.6% (inactive)	7.41% (active)	–
CC[C@@H](C)C(=O)O[C@H]1[C@H](O)[C@H]2[C@@H](CN3C[C@@H](C)CC[C@H]3[C@@]2(C)O)[C@@H]2C[C@]34O[C@]5(O)[C@@H](OC(=O)[C@@](C)(O)CC)CC[C@@]3(C)[C@@H]5[C@@H](OC(C)=O)[C@@H](OC(C)=O)[C@H]4[C@@]21O	103% (inactive)	93.7% (inactive)	97.1% (inactive)	82.1% (inactive)	106% (inactive)	101% (inactive)	100% (inactive)	102% (inactive)	92.4% (inactive)	99.9% (inactive)
CC[C@H](C)[C@H](NC(=O)c1ncccn1)C(=O)N(C)[C@H](C[C@@H](OC(C)=O)c1nc(C(=O)N[C@@H](Cc2ccccc2)C[C@H](C)C(=O)OC)cs1)C(C)C	43.9% (inactive)	58.5% (inactive)	45.7% (inactive)	50.5% (inactive)	41% (inactive)	50.8% (inactive)	61% (inactive)	28.1% (inactive)	-42.8% (active)	–
C#Cc1cccc(Nc2nc(Cl)nc3cc(NC(=O)CF)ccc23)c1	66% (inactive)	71.4% (inactive)	91.9% (inactive)	74% (inactive)	85.7% (inactive)	92.5% (inactive)	55.8% (inactive)	87.4% (inactive)	90.3% (inactive)	–
C[C@H](O)CCC(=O)c1ccoc1	110% (inactive)	104% (inactive)	96.9% (inactive)	98.9% (inactive)	103% (inactive)	114% (inactive)	101% (inactive)	103% (inactive)	99.4% (inactive)	98.1% (inactive)
CN1C2CCC1[C@@H](COC(=O)c1ccccc1)[C@@H](O)C2 (stereo partly drawn)	104% (inactive)	104% (inactive)	105% (inactive)	91.8% (inactive)	131% (inactive)	105% (inactive)	122% (inactive)	144% (inactive)	81.7% (inactive)	94.3% (inactive)
C[C@@]12CCCc3coc(c31)C(=O)c1cc3c(cc12)C(=O)C1=C(NCCS1(=O)=O)C3=O	-41.3% (active)	11.1% (inactive)	-79.3% (active)	35.7% (inactive)	28.2% (inactive)	30.6% (inactive)	10.5% (inactive)	35.3% (inactive)	-45% (active)	–
C=CCOC(=O)C(Br)CC (stereo not drawn)	106% (inactive)	107% (inactive)	111% (inactive)	94.6% (inactive)	103% (inactive)	100% (inactive)	101% (inactive)	90.4% (inactive)	101% (inactive)	107% (inactive)
N#CCN(CC#N)[N+](=O)[O-]	105% (inactive)	104% (inactive)	94% (inactive)	101% (inactive)	100% (inactive)	110% (inactive)	95.2% (inactive)	95% (inactive)	115% (inactive)	85.2% (inactive)
CC[C@H](C)[C@H](NC(=O)C12CC(NC)(C1)C2)C(=O)N(C)[C@H](C[C@@H](OC(C)=O)c1nc(C(=O)N[C@@H](Cc2ccccc2)C[C@H](C)C(=O)OC)cs1)C(C)C	36.7% (inactive)	37.3% (inactive)	47.2% (inactive)	40.7% (inactive)	48.5% (inactive)	33.9% (inactive)	91.2% (inactive)	-0.0952% (active)	-32.5% (active)	1.27% (active)
Cc1nnc([S-])o1.[Au+].c1ccc([PH+](c2ccccc2)c2ccccc2)cc1	47.9% (inactive)	87.3% (inactive)	40.8% (inactive)	55.1% (inactive)	102% (inactive)	0.817% (active)	41.6% (inactive)	90.5% (inactive)	6.51% (active)	11.1% (inactive)
Oc1ccccc1C=NCCN=Cc1ccccc1O.[Fe]	92.4% (inactive)	110% (inactive)	52% (inactive)	72.3% (inactive)	115% (inactive)	92.3% (inactive)	98.1% (inactive)	65.5% (inactive)	44.5% (inactive)	-32.9% (active)
Cc1cc[c-]cc1.Fc1c[c-]c(-c2ccccn2)c(F)c1.[Pt+2].c1ccc([PH+](c2ccccc2)c2ccccn2)cc1	71.8% (inactive)	65.3% (inactive)	52.1% (inactive)	58.4% (inactive)	75.9% (inactive)	69% (inactive)	54.7% (inactive)	82.7% (inactive)	38.2% (inactive)	19.9% (inactive)
Cc1cc(C(C)(C)C)ccc1O	110% (inactive)	112% (inactive)	114% (inactive)	86.9% (inactive)	108% (inactive)	112% (inactive)	101% (inactive)	96% (inactive)	96.9% (inactive)	106% (inactive)
CCOC(=O)c1cncn1C(C)c1ccccc1 (stereo not drawn)	105% (inactive)	98.2% (inactive)	102% (inactive)	81% (inactive)	95.2% (inactive)	102% (inactive)	94.6% (inactive)	134% (inactive)	104% (inactive)	94.7% (inactive)
C[N+]1(CC#CC[N+]2(C)CCCC2)CCCC1	98.5% (inactive)	97.5% (inactive)	102% (inactive)	94.4% (inactive)	96.3% (inactive)	108% (inactive)	97.1% (inactive)	84.6% (inactive)	94.1% (inactive)	107% (inactive)
Cc1ccc(NC2=N[C@]34CC(=O)CC[C@]3(C)[C@H]3CC[C@]5(C)C(=O)CC[C@H]5[C@@H]3C[C@@H]4S2)c(C)c1	72.6% (inactive)	51.9% (inactive)	26.2% (inactive)	34.3% (inactive)	63.3% (inactive)	32.3% (inactive)	49.8% (inactive)	66.7% (inactive)	9.29% (active)	7.99% (active)
